PubChem BioAssay (NCATS)
Where “and” joins values, the source holds several entries; their conditions need not be identical. Equal values may be shown once. Inconclusive results are not listed. Calls of active or inactive are those of the source. Calls come from the whole dose curve; as a rule, active = well fitted curve in the direction sought with a large enough effect; inconclusive = small, poorly fitted or top-dose-only effect, or another doubt; inactive = no such curve, though single readings can be large; an effect the other way counts as inactive or inconclusive. Peptide text beside a SMILES is read from it.

Tests used:
[1] = qHTS of pediatric cancer cell lines to identify multiple opportunities for drug repurposing: Primary screen for SK-N-MC cells (AID 1347093); note: potency is the fitted concentration of half-maximal effect
Procedure, shortened: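 Metabolically active cells were quantified by ATP-dependent luminescence (CellTiter-Glo, 15 min at room temperature) following 48 h treatment. Cells had been plated at 500-1,000 per well and settled for 5 h beforehand.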

[2] = qHTS of pediatric cancer cell lines to identify multiple opportunities for drug repurposing: Primary screen for BT-37 cells (AID 1347094); note: potency is the fitted concentration of half-maximal effect
Procedure, shortened: (§1)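 ATP-based luminescence (CellTiter-Glo) quantifies viability after a 48-hour exposure. Compounds are dosed across 8 or 11 final concentrations; DMSO and 2.3 µM bortezomib serve as controls.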

[3] = qHTS of pediatric cancer cell lines to identify multiple opportunities for drug repurposing: Primary screen for U-2 OS cells (AID 1347096); note: nearly all actives have a fitted effect of over 50% in size; note: potency is the fitted concentration of half-maximal effect
Procedure, shortened: (§2)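 Cells (500-1,000/well) rested 5 h, then received compounds for 48 h; metabolically active cells were measured by CellTiter-Glo luminescence. Final concentrations spanned up to 46 µM (MIPE, 11-point) or 0.59 nM-46 µM (NPC, 8-point) in primary screens, 11-point in follow-ups.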

[4] = qHTS of pediatric cancer cell lines to identify multiple opportunities for drug repurposing: Primary screen for SK-N-SH cells (AID 1347098); note: nearly all actives have a fitted effect of over 65% in size; note: potency is the fitted concentration of half-maximal effect
Procedure, shortened: as §2

[5] = qHTS of pediatric cancer cell lines to identify multiple opportunities for drug repurposing: Primary screen for LAN-5 cells (AID 1347100)
Procedure, shortened: as §2

[6] = qHTS of pediatric cancer cell lines to identify multiple opportunities for drug repurposing: Primary screen for BT-12 cells (AID 1347101); note: nearly all actives have a fitted effect of over 25% in size; note: potency is the fitted concentration of half-maximal effect
Procedure, shortened: as §2

[7] = qHTS of pediatric cancer cell lines to identify multiple opportunities for drug repurposing: Primary screen for Rh18 cells (AID 1347102); note: nearly all actives have a fitted effect of over 65% in size; note: potency is the fitted concentration of half-maximal effect
Procedure, shortened: as §2

[8] = qHTS of pediatric cancer cell lines to identify multiple opportunities for drug repurposing: Primary screen for RD cells (AID 1347104); note: nearly all actives have a fitted effect of over 55% in size; note: potency is the fitted concentration of half-maximal effect
Procedure, shortened: as §1

[9] = qHTS of pediatric cancer cell lines to identify multiple opportunities for drug repurposing: Primary screen for control Hh wild type fibroblast cells (AID 1347106); note: nearly all actives have a fitted effect of over 55% in size; note: potency is the fitted concentration of half-maximal effect
Procedure, shortened: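 Viability after 48 h compound treatment at 37C, 500-1,000 cells/well, read as ATP luminescence with CellTiter-Glo. Primary screens used 11-point (MIPE, 0.78 nM-46 µM) or 8-point (NPC, 0.59 nM-46 µM) final concentrations; follow-up screens used 11-point dilutions.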

[10] = qHTS of pediatric cancer cell lines to identify multiple opportunities for drug repurposing: Primary screen for Rh30 cells (AID 1347107); note: nearly all actives have a fitted effect of over 75% in size; note: potency is the fitted concentration of half-maximal effect
Procedure, shortened: as §2

[11] = qHTS of pediatric cancer cell lines to identify multiple opportunities for drug repurposing: Primary screen for Rh41 cells (AID 1347108); note: nearly all actives have a fitted effect of over 70% in size; note: potency is the fitted concentration of half-maximal effect
Procedure, shortened: as §1

[12] = qHTS of pediatric cancer cell lines to identify multiple opportunities for drug repurposing: Primary screen for NB-EBc1 cells (AID 1347095); note: potency is the fitted concentration of half-maximal effect
Procedure, shortened: as §1

[13] = qHTS of pediatric cancer cell lines to identify multiple opportunities for drug repurposing: Primary screen for NB1643 cells (AID 1347099); note: nearly all actives have a fitted effect of over 50% in size; note: potency is the fitted concentration of half-maximal effect
Procedure, shortened: as §1

[14] = qHTS of pediatric cancer cell lines to identify multiple opportunities for drug repurposing: Primary screen for MG 63 (6-TG R) cells (AID 1347105); note: nearly all actives have a fitted effect of over 50% in size; note: potency is the fitted concentration of half-maximal effect
Procedure, shortened: as §1

[15] = qHTS of pediatric cancer cell lines to identify multiple opportunities for drug repurposing: Primary screen for Saos-2 cells (AID 1347097); note: nearly all actives have a fitted effect of over 40% in size; note: potency is the fitted concentration of half-maximal effect
Procedure, shortened: as §1

[16] = qHTS of pediatric cancer cell lines to identify multiple opportunities for drug repurposing: Primary screen for OHS-50 cells (AID 1347103); note: nearly all actives have a fitted effect of over 40% in size; note: potency is the fitted concentration of half-maximal effect
Procedure, shortened: as §2

[17] = qHTS of pediatric cancer cell lines to identify multiple opportunities for drug repurposing: Confirmatory screen for A673 cells (AID 1347110);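 note: cells exposed to compound for 48 h before the viability read; nearly all actives have a fitted effect of over 65% in size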; note: potency is the fitted concentration of half-maximal effect
Procedure, shortened: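 Cells plated at 500-1,000/well were treated five hours later with multi-point dilutions up to 46 µM final. After two days, CellTiter-Glo was added and luminescence read.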

[18] = qHTS of pediatric cancer cell lines to identify multiple opportunities for drug repurposing: Confirmatory screen for SK-N-MC cells (AID 1347111);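 note: potency is the fitted concentration of half-maximal effect; cells exposed to compound for 48 h before the readout; nearly all actives have a fitted effect of over 70% in size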
Procedure, shortened: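 Seed 500-1,000 cells/well; rest 5 h at 37 degrees C. Pin-transfer compounds, 11-point titration. Incubate 48 h. Add CellTiter-Glo, 15 min RT, read luminescence.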

[19] = qHTS of pediatric cancer cell lines to identify multiple opportunities for drug repurposing: Confirmatory screen for NB1643 cells (AID 1347109); note: nearly all actives have a fitted effect of over 45% in size; note: potency is the fitted concentration of half-maximal effect
Procedure, shortened: as §2

[20] = qHTS of pediatric cancer cell lines to identify multiple opportunities for drug repurposing: Confirmatory screen for BT-12 cells (AID 1347112); note: nearly all actives have a fitted effect of over 55% in size; note: potency is the fitted concentration of half-maximal effect
Procedure, shortened: as §2

Measured: Potency

CC1(C)CCC(C)(C)c2cc(NC(=O)c3ccc(C(=O)O)cc3)ccc21
active: [1] 1.87 µM
inactive: [2] | [3] | [4] | [5] | [6] | [7] | [8] | [9] | [10] | [11]

CC(C)c1nc(CN(C)C(=O)N[C@H](C(=O)N[C@@H](Cc2ccccc2)C[C@H](O)[C@H](Cc2ccccc2)NC(=O)OCc2cncs2)C(C)C)cs1
inactive: [2] | [3] | [6] | [8] | [9]
active: [1] 10.5 µM | [12] 23.7 µM

COC1=C(OC)C(=O)C(CCCCCCCCCCO)=C(C)C1=O
inactive: [1] | [2] | [3] | [4] | [13] | [14] | [9] | [10] | [11]

COC(=O)N[C@H](C(=O)N[C@@H](Cc1ccccc1)[C@@H](O)CN(Cc1ccc(-c2ccccn2)cc1)NC(=O)[C@@H](NC(=O)OC)C(C)(C)C)C(C)(C)C
not listed: [2] | [10] | [17] | [18] | [19] | [20]
inactive: all other assays above

S=c1nc[nH]c2nc[nH]c12
active: [1] 11.8 µM | [2] 2.46 µM and 3.43 µM | [12] 531 nM and 1.66 µM | [6] 15.5 µM and 24.3 µM | [16] 2.19 µM and 3.06 µM
inactive: [4] | [7] | [8] | [9] | [11]

Cc1nccn1CC1CCc2c(c3ccccc3n2C)C1=O (stereo unspecified)
not listed: [5] | [13] | [15] | [16] | [17] | [18] | [19] | [20]
inactive: all other assays above

CCC[C@@H]1C[C@@H](C(=O)N[C@@H]([C@H]2O[C@H](SC)[C@H](O)[C@@H](O)[C@H]2O)[C@@H](C)O)N(C)C1
not listed: [2] | [17] | [18] | [19] | [20]
inactive: all other assays above

CC(C)Oc1ccc2c(=O)c(-c3ccccc3)coc2c1
not listed: [6] | [14] | [15] | [16] | [17] | [18] | [19] | [20]
inactive: all other assays above

CCc1nc(N)nc(N)c1-c1ccc(Cl)cc1
active: [1] 668 nM and 1.18 µM | [2] 6.92 µM | [12] 2.66 µM and 5.26 µM | [6] 8.71 µM and 10.9 µM | [8] 10.6 µM and 18.7 µM | [17] 0.329 µM | [18] 1.31 µM
inactive: [15] | [4] | [13] | [7] | [9] | [10] | [11]

CCC1=C(C)CN(C(=O)NCCc2ccc(S(=O)(=O)NC(=O)NC3CCC(C)CC3)cc2)C1=O (stereo unspecified)
not listed: [2] | [10] | [17] | [18] | [19] | [20]
inactive: all other assays above

C=C(c1ccc(C(=O)O)cc1)c1cc2c(cc1C)C(C)(C)CCC2(C)C
active: [1] 2.11 µM | [16] 3.89 µM
not listed: [12] | [18]
inactive: all other assays above

Nc1ccn([C@@H]2O[C@H](CO)[C@@H](O)C2O)c(=O)n1 (stereo partly specified)
active: [17] 16.5 µM
not listed: [2] | [14] | [18]
inactive: all other assays above

COc1cc(Nc2c(C#N)cnc3cc(OCCCN4CCN(C)CC4)c(OC)cc23)c(Cl)cc1Cl
inactive: [12] | [9]
active: [1] 2.11 µM and 1.87 µM | [3] 21.1 µM | [4] 6.12 µM | [6] 27.6 µM | [16] 19.5 µM and 2.17 µM | [8] 15 µM and 14.8 µM

CCN(CC)CCOc1ccc(Cc2ccccc2)cc1
inactive: [1] | [12] | [3] | [15] | [13] | [6] | [7] | [14] | [9] | [10] | [11]

COc1cc(C(C)=O)ccc1OCCCN1CCC(c2noc3cc(F)ccc23)CC1
active: [16] 21.7 µM and 19.5 µM
not listed: [2] | [6] | [8] | [14] | [15] | [18] | [20]
inactive: all other assays above

O=C(O)c1cccnc1Nc1cccc(C(F)(F)F)c1
active: [1] 26.6 µM
not listed: [2] | [5] | [10] | [17] | [18] | [19] | [20]
inactive: all other assays above

CCN(CC)CCOc1ccc(Nc2ncc3cc(-c4c(Cl)cccc4Cl)c(=O)n(C)c3n2)cc1
active: [1] 0.105 µM | [12] 1.48 µM | [3] 1.18 µM | [15] 0.296 µM | [4] 0.242 µM | [13] 3.72 µM | [6] 19.3 µM | [7] 0.372 µM | [16] 0.122 µM | [8] 743 nM | [14] 0.187 µM | [11] 1.87 µM | [19] 9.27 µM | [17] 0.185 µM | [18] 0.293 µM | [20] 11.7 µM

CN(C)C(=O)[C@H](O)[C@H](Cc1ccccc1)NC(=O)c1cc2cc(Cl)ccc2[nH]1
inactive: [3] | [5] | [16] | [9]
active: [1] 1.18 µM | [12] 3.32 µM

CCC(C)(Oc1ccc(C2(c3ccc(OC(C)(CC)C(=O)O)cc3)CCCCC2)cc1)C(=O)O (stereo unspecified)
not listed: [2] | [10] | [15] | [17] | [18] | [19] | [20]
inactive: all other assays above

CN(C)CCCC1(c2ccc(F)cc2)OCc2cc(C#N)ccc21 (stereo unspecified)
active: [1] 11.8 µM | [13] 16.6 µM | [8] 29600 nM
inactive: [12] | [3] | [5] | [6] | [7] | [16] | [14] | [9] | [10]

CC(=O)NC[C@H]1CN(c2ccc(N3CCOCC3)c(F)c2)C(=O)O1
not listed: [2] | [4] | [17] | [18] | [19] | [20]
inactive: all other assays above

COc1cc2c(N3CCN(C(=O)Nc4ccc(OC(C)C)cc4)CC3)ncnc2cc1OCCCN1CCCCC1
inactive: [12] | [3] | [14] | [10]
active: [1] 23.5 µM | [4] 27.1 µM and 17.2 µM | [6] 24.3 µM | [16] 27.3 µM and 19.5 µM | [8] 26.4 µM and 26.6 µM

N[C@@H](Cc1cc(I)c(Oc2cc(I)c(O)c(I)c2)c(I)c1)C(=O)O
inactive: [1] | [12] | [3] | [4] | [13] | [6] | [7] | [16] | [8] | [9] | [11]

COC(=O)[C@H](Cc1ccccc1)NC(=O)[C@@H](N)CC(=O)O (H-Asp-Phe-OMe)
not listed: [2] | [10] | [15] | [17] | [18] | [19] | [20]
inactive: all other assays above

COc1ccc(C2(C#N)CCC(C(=O)O)CC2)cc1OC1CCCC1 (stereo unspecified)
active: [1] 16.6 µM | [13] 11.8 µM
inactive: [12] | [3] | [5] | [6] | [7] | [16] | [8] | [9] | [10] | [11]

CN1CCC(=C2c3ccccc3CCc3sccc32)CC1
inactive: [12] | [3] | [9] | [10] | [11]
active: [1] 29.6 µM | [4] 13.6 µM | [16] 12.3 µM

CC(C)C[C@H](NC(=O)[C@H](Cc1ccccc1)NC(=O)c1cnccn1)B(O)O
active: [1] 0.006 µM | [12] 0.0376 µM | [3] 0.0422 µM | [15] 0.469 µM | [4] 0.0429 µM | [13] 0.0299 µM | [6] 0.0432 µM | [7] 0.0296 µM | [16] 0.0871 µM | [8] 53.1 nM | [9] 0.0743 µM | [10] 0.0935 µM | [11] 0.0296 µM | [19] 0.0369 µM | [17] 0.0465 µM | [18] 0.0131 µM | [20] 0.0465 µM

NC(=NCc1ccccc1)NC(=O)c1nc(Cl)c(N)nc1N
active: [1] 1.18 µM | [13] 9.35 µM | [8] 26400 nM
inactive: [12] | [3] | [4] | [5] | [6] | [7] | [16] | [9]

O=c1c(O)c(-c2ccc(O)cc2O)oc2cc(O)cc(O)c12
not listed: [2] | [11] | [15] | [17] | [18] | [19] | [20]
inactive: all other assays above

CC(C)[C@H](N)C(=O)OCCOCn1cnc2c(=O)[nH]c(N)nc21
not listed: [2] | [5] | [15] | [17] | [18] | [19] | [20]
inactive: all other assays above
